Measured values reported in PubChem BioAssay (EPA / NIEHS).
Records with an inconclusive call do not appear. Calls of active or inactive are those of the source. Rule for the calls: active = hit-call score of the fitted dose curve at least 0.9, where 1 is the maximum; inconclusive = response in the unintended direction; inactive = score below 0.9.

Each molecule was assayed against human RAR-related Orphan Receptor gamma (RORg), RORC (gene 6097) (UniProt P51449) (assay: ATG_RORg_TRANS: Attagene TRANS-FACTORIAL HepG2 Assay for human RAR-related Orphan Receptor gamma (RORg) (AID 2283011)).
Method in brief: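 Chimeric RORg-Gal4 transactivation in transfected HepG2; 24 h exposure; RT-PCR/capillary electrophoresis readout of reporter mRNA, DMSO baseline.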

Chain of human RAR-related Orphan Receptor gamma (RORg), RORC (gene 6097) (P51449 whole entry, looked up, the tested form may be a part): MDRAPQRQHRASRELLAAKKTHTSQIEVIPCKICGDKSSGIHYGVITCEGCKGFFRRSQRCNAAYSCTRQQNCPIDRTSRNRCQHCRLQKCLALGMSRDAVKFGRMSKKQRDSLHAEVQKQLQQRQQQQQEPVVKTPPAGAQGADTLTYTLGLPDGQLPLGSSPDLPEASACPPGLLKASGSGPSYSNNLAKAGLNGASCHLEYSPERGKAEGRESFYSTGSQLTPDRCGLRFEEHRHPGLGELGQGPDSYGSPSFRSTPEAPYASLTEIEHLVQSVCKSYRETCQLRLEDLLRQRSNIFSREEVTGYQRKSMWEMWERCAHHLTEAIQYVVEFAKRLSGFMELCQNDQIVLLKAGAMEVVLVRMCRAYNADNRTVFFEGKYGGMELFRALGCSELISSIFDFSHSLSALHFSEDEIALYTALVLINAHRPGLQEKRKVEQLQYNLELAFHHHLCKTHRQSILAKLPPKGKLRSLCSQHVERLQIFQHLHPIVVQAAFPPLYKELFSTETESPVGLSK

| Structure (SMILES) | outcome |
| --- | --- |
| CC(C)(C)C1CCC(=O)CC1 | inactive |
| [Cl][Eu]([Cl])[Cl] | inactive |
| CCCCOCCOCCOC(C)=O | inactive |
| CCCCNC(=S)NCCCC | inactive |
| CCOC(=O)c1ccccc1C | inactive |
| CCCCCCCCCCCCCc1ccccc1 | inactive |
| CCCCC(=O)O | inactive |
| CCCCOC(=O)C(C)CC (stereo unspecified) | inactive |
| CCCCCCCCCCCCC | inactive |
| CC(=O)CCC1=C(C)CCCC1(C)C | inactive |
| Cc1cc(=O)[nH]c(=O)[nH]1 | inactive |
| C=Cc1cccc(C)c1 | inactive |

These molecules were tested against Retinoic acid receptor RXR-alpha (Homo sapiens) (UniProt P19793) (assay: ATG_RXRa_TRANS: Attagene TRANS-FACTORIAL HepG2 Assay for human Retinoid X Receptor alpha (RXRa) (AID 2283012)).
Method in brief: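 HepG2 cells transiently transfected with multiplexed GAL4-UAS reporter units and chimeric NR-GAL4 fusions, dosed 24 h. Reporter mRNA measured by RT-PCR, FAM labelling, HpaI digestion and capillary electrophoresis; gain-of-signal fitted relative to DMSO baseline.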

Chain of Retinoic acid receptor RXR-alpha (Homo sapiens) (P19793 whole entry, looked up, the tested form may be a part): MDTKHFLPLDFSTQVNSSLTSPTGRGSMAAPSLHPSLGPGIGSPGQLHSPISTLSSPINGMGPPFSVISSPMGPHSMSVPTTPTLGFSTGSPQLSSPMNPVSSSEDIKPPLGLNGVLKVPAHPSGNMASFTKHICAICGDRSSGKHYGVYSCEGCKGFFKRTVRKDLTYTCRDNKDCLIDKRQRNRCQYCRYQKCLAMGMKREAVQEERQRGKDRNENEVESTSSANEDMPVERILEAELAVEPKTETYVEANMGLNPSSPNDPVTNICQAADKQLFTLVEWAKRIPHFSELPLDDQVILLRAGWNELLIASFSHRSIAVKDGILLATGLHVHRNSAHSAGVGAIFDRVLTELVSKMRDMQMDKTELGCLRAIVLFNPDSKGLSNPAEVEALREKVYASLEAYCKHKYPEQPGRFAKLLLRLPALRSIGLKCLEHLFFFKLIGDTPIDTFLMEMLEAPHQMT

| Structure (SMILES) | outcome | AC50 |
| --- | --- | --- |
| CC(C)(CO)C(O)C(=O)NCCCO (stereo unspecified) | inactive |  |
| CCCCc1ccc(Cl)cc1 | inactive |  |
| CC(C)(C)C1CCC(=O)CC1 | inactive |  |
| CCCCNS(=O)(=O)c1ccc(C)cc1 | inactive |  |
| CCCCOCCOCCOC(C)=O | inactive |  |
| CCCCCCCCCCCCCc1ccccc1 | inactive |  |
| CC(C=O)c1ccccc1 (stereo unspecified) | inactive |  |
| Cc1ccc(S(=O)(=O)N=C=O)cc1 | inactive |  |
| CC(C)c1ccc(O)c(C(C)C)c1 |  | 54.6 µM (active) |
| Cc1cccc(C(C)(C)C)c1O | inactive |  |
| CCCCCCCCCCCCC | inactive |  |
| CC(=O)CCC1=C(C)CCCC1(C)C | inactive |  |
| CCCC/C=C/C=C\C=O | inactive |  |
| CCCCC1CCC(=O)O1 (stereo unspecified) | inactive |  |
| CCCCCCCCCCCCc1ccc(O)cc1 | inactive |  |
| Cc1cc(=O)[nH]c(=O)[nH]1 | inactive |  |
| C=C[Si](OCCOC)(OCCOC)OCCOC | inactive |  |
| CCc1occc(=O)c1O | inactive |  |
| C[Si]1(C)O[Si](C)(C)O[Si](C)(C)O[Si](C)(C)O[Si](C)(C)O1 | inactive |  |
| CC(C)(C)NC(=O)[C@H]1CC[C@H]2[C@@H]3CC[C@H]4NC(=O)C=C[C@]4(C)[C@H]3CC[C@]12C | inactive |  |

Each molecule was assayed against human Retinoid X Receptor beta (RXRb), RXRB (gene 6257) (UniProt P28702) (assay: ATG_RXRb_TRANS: Attagene TRANS-FACTORIAL HepG2 Assay for human Retinoid X Receptor beta (RXRb) (AID 2283013)).
Method in brief: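 HepG2 cells transiently transfected with multiplexed reporter units driven by GAL4-UAS and exogenous chimeric NR-Gal4 proteins; treated 24 h. Reporter mRNA measured by RT-PCR, 6-FAM labelling and capillary electrophoresis; gain-of-signal fitted versus DMSO baseline.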

Chain of human Retinoid X Receptor beta (RXRb), RXRB (gene 6257) (P28702 whole entry, looked up, the tested form may be a part): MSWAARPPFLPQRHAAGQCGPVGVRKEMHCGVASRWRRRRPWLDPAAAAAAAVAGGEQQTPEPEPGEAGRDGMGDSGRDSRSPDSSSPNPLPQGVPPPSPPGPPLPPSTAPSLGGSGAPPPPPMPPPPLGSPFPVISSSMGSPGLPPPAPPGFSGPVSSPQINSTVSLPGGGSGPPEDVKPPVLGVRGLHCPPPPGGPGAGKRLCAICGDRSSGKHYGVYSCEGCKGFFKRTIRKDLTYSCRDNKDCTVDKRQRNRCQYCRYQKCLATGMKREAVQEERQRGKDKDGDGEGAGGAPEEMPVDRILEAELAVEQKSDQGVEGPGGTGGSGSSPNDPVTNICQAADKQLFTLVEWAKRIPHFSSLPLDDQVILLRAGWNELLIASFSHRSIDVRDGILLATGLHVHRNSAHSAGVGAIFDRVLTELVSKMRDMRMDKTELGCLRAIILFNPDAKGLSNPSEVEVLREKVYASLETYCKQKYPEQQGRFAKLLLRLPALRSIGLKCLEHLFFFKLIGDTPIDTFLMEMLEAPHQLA

| Structure (SMILES) | outcome | AC50 |
| --- | --- | --- |
| CCCCc1ccc(Cl)cc1 | inactive |  |
| COc1cc(O)c(C(=O)c2ccccc2)cc1S(=O)(=O)O | inactive |  |
| CC(C)(C)C1CCC(=O)CC1 | inactive |  |
| [Cl][Eu]([Cl])[Cl] | inactive |  |
| CCC(C)C(=O)OCCc1ccccc1 (stereo unspecified) | inactive |  |
| CCCCNC(=S)NCCCC | inactive |  |
| CCCCCCCCCCCCCc1ccccc1 | inactive |  |
| CC(=O)CCC=C(C)C | inactive |  |
| CC(C=O)c1ccccc1 (stereo unspecified) | inactive |  |
| Cc1ccc(S(=O)(=O)N=C=O)cc1 | inactive |  |
| CC(C)c1ccc(O)c(C(C)C)c1 |  | 9.23 µM (active) |
| CCCCOC(=O)C(C)CC (stereo unspecified) | inactive |  |
| Cc1cccc(C(C)(C)C)c1O |  | 46.4 µM (active) |
| CCCCCCCCCCCCC | inactive |  |
| CC(=O)CCC1=C(C)CCCC1(C)C |  | 19.6 µM (active) |
| CC1CCC(=O)C1=O (stereo unspecified) |  | 59.8 µM (active) |
| CCCCC1CCC(=O)O1 (stereo unspecified) | inactive |  |
| CCCCCCCCCCCCc1ccc(O)cc1 |  | 3.36 µM (active) |
| C=Cc1cccc(C)c1 | inactive |  |
